Where a name gives a salt, the structure may show the parent alone. ± gives the standard deviation.
Legend:
Jurkat [1] = experiment: mean cell size (FSC-A) relative to DMSO control (fraction of control); higher = larger cells; conditions: 48 h
Method in brief: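 Jurkat cells seeded at 600 cells/µl were incubated 1 h, then exposed for 48h to the Enzo Screen-Well FDA Approved Drug Library v2.0 at 25µM in 0.9% (v/v) final DMSO. Drugs that cut counts below 20% of controls were diluted 10-fold and retested, down to 25nM. Cell count and mean cell size (forward scatter area) were read on an Accuri C6 flow cytometer, relative to solvent-only controls. Plates held 6-12 controls; values are means of 3 biological replicates.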

Jurkat [2] = experiment: cell count relative to DMSO control (fraction of control); higher = more cells (less growth inhibition); conditions: 48 h

With `NC(=O)c1ncn([C@@H]2O[C@H](CO)[C@@H](O)[C@H]2O)n1` [Ribavirin] (concentration: 25 µM) the mean cell size (Jurkat [1]) was 0.9983 ± 0.0034 and the cell count (Jurkat [2]) was 0.625 ± 0.077.
`CC1(C)O[C@@H]2C[C@H]3[C@@H]4C[C@H](F)C5=CC(=O)C=C[C@]5(C)[C@H]4[C@@H](O)C[C@]3(C)[C@]2(C(=O)CO)O1` [Flunisolide] (concentration: 2.5 µM) was tested, and the mean cell size (Jurkat [1]) was 0.996 ± 0.021 and the cell count (Jurkat [2]) was 0.893 ± 0.11.
Work on `CCN(CC)CCCC(C)Nc1ccnc2cc(Cl)ccc12` (stereo not drawn) [Chloroquine Diphosphate] (concentration: 25 µM) yielded a mean cell size (Jurkat [1]) of 0.947 ± 0.025 and a cell count (Jurkat [2]) of 1.03 ± 0.099.
`CC(C)c1c(C(=O)Nc2ccccc2)c(-c2ccccc2)c(-c2ccc(F)cc2)n1CC[C@@H](O)C[C@@H](O)CC(=O)O` [Atorvastatin Calcium] (concentration: 25 µM) showed a mean cell size (Jurkat [1]) of 1.05 ± 0.028 and a cell count (Jurkat [2]) of 0.552 ± 0.07.
Compound `Nc1ncn([C@H]2C[C@H](O)[C@@H](CO)O2)c(=O)n1` [Decitabine] (concentration: 2.5 µM) has a mean cell size (Jurkat [1]) of 1 ± 0.018 and a cell count (Jurkat [2]) of 0.363 ± 0.035.
`CO/N=C(\C(=O)N[C@@H]1C(=O)N2C(C(=O)[O-])=C(C[N+]3(C)CCCC3)CS[C@H]12)c1csc(N)n1` [Cefepime·HCl Hydrate] (concentration: 25 µM) was tested, and the mean cell size (Jurkat [1]) was 1.02 ± 0.046 and the cell count (Jurkat [2]) was 0.826 ± 0.045.
`CN(C)CCOC(c1ccccc1)c1ccccc1` [Diphenhydramine·HCl] (concentration: 25 µM) showed a mean cell size (Jurkat [1]) of 0.967 ± 0.017 and a cell count (Jurkat [2]) of 0.987 ± 0.042.
`CC(=O)N1CCN(c2ccc(OCC3COC(Cn4ccnc4)(c4ccc(Cl)cc4Cl)O3)cc2)CC1` (stereo not drawn) [Ketoconazole] (concentration: 25 µM) was tested, and the mean cell size (Jurkat [1]) was 0.84 ± 0.013 and the cell count (Jurkat [2]) was 0.564 ± 0.035.
`CC(=O)N(O)CCCCCNC(=O)CCC(=O)N(O)CCCCCNC(=O)CCC(=O)N(O)CCCCCN` [Deferoxamine Mesylate] (concentration: 25 µM) gave a mean cell size (Jurkat [1]) of 1.09 ± 0.053 and a cell count (Jurkat [2]) of 0.496 ± 0.062.
Compound `Nc1nc(NC2CC2)c2ncn([C@H]3C=C[C@@H](CO)C3)c2n1` [Abacavir Sulfate] (concentration: 25 µM) has a mean cell size (Jurkat [1]) of 1.1 ± 0.033 and a cell count (Jurkat [2]) of 0.858 ± 0.15.
In the case of `COc1ccc(CC(C)NCC(O)c2ccc(O)c(NC=O)c2)cc1` (stereo not drawn) [Formoterol] (concentration: 25 µM), the mean cell size (Jurkat [1]) is reported as 0.992 ± 0.033 and the cell count (Jurkat [2]) is reported as 0.808 ± 0.044.
`CC(C)C[C@H](NC(=O)[C@H](Cc1ccccc1)NC(=O)c1cnccn1)B(O)O` [Bortezomib] (concentration: 25 nM) showed a mean cell size (Jurkat [1]) of 0.894 ± 0.064 and a cell count (Jurkat [2]) of 0.112 ± 0.11.
Work on `O=C1CCCC(=O)C1C(=O)c1ccc(C(F)(F)F)cc1[N+](=O)[O-]` [Nitisinone] (concentration: 25 µM) yielded a mean cell size (Jurkat [1]) of 0.938 ± 0.017 and a cell count (Jurkat [2]) of 0.936 ± 0.1.
`Nc1ccn([C@@H]2O[C@H](CO)[C@@H](O)C2(F)F)c(=O)n1` [Gemcitabine·HCl] (concentration: 25 nM) gave a mean cell size (Jurkat [1]) of 1.12 ± 0.024 and a cell count (Jurkat [2]) of 0.427 ± 0.09.
`C=C[C@H]1CN2CC[C@H]1C[C@@H]2[C@@H](O)c1ccnc2ccc(OC)cc12` [Quinidine·HCl·H2O] (concentration: 25 µM) showed a mean cell size (Jurkat [1]) of 0.9234 ± 0.0047 and a cell count (Jurkat [2]) of 0.665 ± 0.11.
Work on `NCc1ccc(S(N)(=O)=O)cc1` [Mafenide·HCl] (concentration: 25 µM) yielded a mean cell size (Jurkat [1]) of 0.92 ± 0.056 and a cell count (Jurkat [2]) of 1.17 ± 0.04.
`CC(=O)Oc1cc2c(s1)CCN(C(C(=O)C1CC1)c1ccccc1F)C2` (stereo not drawn) [Prasugrel] (concentration: 25 µM) gave a mean cell size (Jurkat [1]) of 1.06 ± 0.023 and a cell count (Jurkat [2]) of 0.831 ± 0.14.
With `Nc1nc2[nH]cc(CCc3ccc(C(=O)N[C@@H](CCC(=O)O)C(=O)O)cc3)c2c(=O)[nH]1` [Pemetrexed Disodium] (concentration: 2.5 µM) the mean cell size (Jurkat [1]) was 1.4 ± 0.058 and the cell count (Jurkat [2]) was 0.247 ± 0.028.
With `O=C(N[C@H](CO)[C@H](O)c1ccc([N+](=O)[O-])cc1)C(Cl)Cl` [Chloramphenicol] (concentration: 25 µM) the mean cell size (Jurkat [1]) was 0.949 ± 0.022 and the cell count (Jurkat [2]) was 0.819 ± 0.078.
In the case of `O=P(O)(O)C(O)(Cn1ccnc1)P(=O)(O)O` [Zoledronic Acid Monohydrate] (concentration: 25 µM), the mean cell size (Jurkat [1]) is reported as 0.938 ± 0.031 and the cell count (Jurkat [2]) is reported as 0.296 ± 0.11.
`CN(C)CCC(c1ccc(Cl)cc1)c1ccccn1` (stereo not drawn) [Chlorpheniramine Maleate] (concentration: 25 µM) showed a mean cell size (Jurkat [1]) of 0.961 ± 0.02 and a cell count (Jurkat [2]) of 0.917 ± 0.11.
`Clc1ccc(CO/N=C(\Cn2ccnc2)c2ccc(Cl)cc2Cl)c(Cl)c1` [Oxiconazole Nitrate] (concentration: 25 µM) showed a mean cell size (Jurkat [1]) of 0.933 ± 0.016 and a cell count (Jurkat [2]) of 0.87 ± 0.18.
`Nc1nc2c(ncn2COC(CO)CO)c(=O)[nH]1` [Ganciclovir] (concentration: 25 µM) gave a mean cell size (Jurkat [1]) of 1.022 ± 0.0079 and a cell count (Jurkat [2]) of 0.51 ± 0.1.
With `O=c1[nH]c(=O)n([C@H]2C[C@H](O)[C@@H](CO)O2)cc1I` [Idoxuridine] (concentration: 25 µM) the mean cell size (Jurkat [1]) was 1.05 ± 0.019 and the cell count (Jurkat [2]) was 0.235 ± 0.062.
`CC[C@H]1OC(=O)[C@H](C)C(=O)[C@H](C)[C@@H](O[C@@H]2O[C@H](C)C[C@H](N(C)C)[C@H]2O)[C@](C)(OC)C[C@@H](C)C(=O)[C@H](C)[C@H]2N(CCCCn3cnc(-c4cccnc4)c3)C(=O)O[C@]12C` [Telithromycin] (concentration: 25 µM) was tested, and the mean cell size (Jurkat [1]) was 0.921 ± 0.049 and the cell count (Jurkat [2]) was 0.949 ± 0.057.
In the case of `CCN1CC(CCN2CCOCC2)C(c2ccccc2)(c2ccccc2)C1=O` (stereo not drawn) [Doxapram·HCl] (concentration: 25 µM), the mean cell size (Jurkat [1]) is reported as 0.928 ± 0.013 and the cell count (Jurkat [2]) is reported as 1.01 ± 0.015.
Compound `O=NN(CCCl)C(=O)NC1CCCCC1` [Lomustine] (concentration: 25 µM) has a mean cell size (Jurkat [1]) of 1.19 ± 0.07 and a cell count (Jurkat [2]) of 0.287 ± 0.11.
Compound `Cc1ccc(Nc2nccc(N(C)c3ccc4c(C)n(C)nc4c3)n2)cc1S(N)(=O)=O` [Pazopanib·HCl] (concentration: 25 µM) has a mean cell size (Jurkat [1]) of 0.9554 ± 0.0092 and a cell count (Jurkat [2]) of 0.772 ± 0.12.
In the case of `C[C@H](CS)C(=O)N1CCC[C@H]1C(=O)O` [Captopril] (concentration: 25 µM), the mean cell size (Jurkat [1]) is reported as 0.951 ± 0.029 and the cell count (Jurkat [2]) is reported as 1.01 ± 0.099.
`CCC(=O)OCC(=O)[C@@]1(OC(=O)CC)[C@@H](C)C[C@H]2[C@@H]3CCC4=CC(=O)C=C[C@]4(C)[C@@]3(Cl)[C@@H](O)C[C@@]21C` [Beclomethasone Dipropionate] (concentration: 25 µM) was tested, and the mean cell size (Jurkat [1]) was 0.913 ± 0.049 and the cell count (Jurkat [2]) was 0.774 ± 0.07.
`CCCCC(=O)N(Cc1ccc(-c2ccccc2-c2nnn[nH]2)cc1)[C@H](C(=O)O)C(C)C` [Valsartan] (concentration: 25 µM) was tested, and the mean cell size (Jurkat [1]) was 0.9682 ± 0.0072 and the cell count (Jurkat [2]) was 0.976 ± 0.11.
Work on `C[N+]1(C)CCC(OC(=O)C(O)(c2ccccc2)C2CCCC2)C1` (stereo not drawn) [Glycopyrrolate Iodide] (concentration: 25 µM) yielded a mean cell size (Jurkat [1]) of 0.995 ± 0.037 and a cell count (Jurkat [2]) of 0.838 ± 0.061.
`CNS(=O)(=O)Cc1ccc2[nH]cc(CCN(C)C)c2c1` [Sumatriptan Succinate] (concentration: 25 µM) was tested, and the mean cell size (Jurkat [1]) was 0.955 ± 0.031 and the cell count (Jurkat [2]) was 0.738 ± 0.1.
`C[N+](C)(C)CCOC(=O)CCC(=O)OCC[N+](C)(C)C` [Succinylcholine Chloride·2H2O] (concentration: 25 µM) was tested, and the mean cell size (Jurkat [1]) was 0.943 ± 0.014 and the cell count (Jurkat [2]) was 0.908 ± 0.081.
In the case of `CCOc1cc(CC(=O)N[C@@H](CC(C)C)c2ccccc2N2CCCCC2)ccc1C(=O)O` [Repaglinide] (concentration: 25 µM), the mean cell size (Jurkat [1]) is reported as 1.03 ± 0.022 and the cell count (Jurkat [2]) is reported as 0.728 ± 0.063.
In the case of `Clc1ccc(C(Cn2ccnc2)OCc2csc3c(Cl)cccc23)c(Cl)c1` (stereo not drawn) [Sertaconazole] (concentration: 25 µM), the mean cell size (Jurkat [1]) is reported as 1.04 ± 0.05 and the cell count (Jurkat [2]) is reported as 0.801 ± 0.11.
Work on `COc1c(N2C[C@@H]3CCCN[C@@H]3C2)c(F)cc2c(=O)c(C(=O)O)cn(C3CC3)c12` [Moxifloxacin·HCl] (concentration: 25 µM) yielded a mean cell size (Jurkat [1]) of 0.919 ± 0.01 and a cell count (Jurkat [2]) of 0.632 ± 0.14.
`Cc1ccnc2c1NC(=O)c1cccnc1N2C1CC1` [Nevirapine] (concentration: 25 µM) gave a mean cell size (Jurkat [1]) of 0.924 ± 0.051 and a cell count (Jurkat [2]) of 0.476 ± 0.11.
In the case of `CC(C)c1nc(CN(C)C(=O)N[C@H](C(=O)N[C@@H](Cc2ccccc2)C[C@H](O)[C@H](Cc2ccccc2)NC(=O)OCc2cncs2)C(C)C)cs1` [Ritonavir] (concentration: 25 µM), the mean cell size (Jurkat [1]) is reported as 0.999 ± 0.079 and the cell count (Jurkat [2]) is reported as 0.564 ± 0.14.
